± gives the standard deviation of the averaged measurements.
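Also: End-point A600 read in BHI broth at 37 °C with 2% DMSO, inhibition computed as (1 − OD with compound plus ceftriaxone ÷ OD with ceftriaxone only) × 100.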

The test system of the experiment is Listeria monocytogenes 10403S. Put plainly: growth inhibition relative to ceftriaxone-alone control; higher = stronger potentiation of ceftriaxone growth inhibition. To be noted: 10 µM; ceftriaxone 1 ug/ml; 12 h.
`COc1cc2ncn(-c3cc(OCCc4ccccc4)c(C(N)=O)s3)c2cc1OC`: the growth inhibition is -4.76 ± 1.4%.

Take `COc1ccc(-c2nn3ncccc3c2-c2ccnc(Nc3ccc4c(c3)OCCO4)n2)cc1`: the growth inhibition is -7.96 ± 4.1%.

Turning to `c1cnn2ncc(-c3ccnc(NCCCN4CCOCC4)n3)c2c1`, the growth inhibition is -2.97 ± 0.54%.

As to `Nc1ccc(C#Cc2cncnc2Nc2ccc(OCc3cccc(F)c3)c(Cl)c2)cc1`, the growth inhibition is -6.22 ± 2.5%.

Regarding `CNC(=O)c1ncccc1Nc1nc(Nc2cc3c(cc2OC)CCCN3C(=O)CN(C)C)nc2[nH]ccc12`, the growth inhibition is -2.03 ± 1.3%.

In the case of `O=C1NC(=O)C(c2ccccc2[N+](=O)[O-])=C1Nc1ccc(O)c(Cl)c1`, the growth inhibition was determined as 52.5 ± 49%.

On to `COc1cc2ncnc(Nc3cccc(Br)c3)c2cc1OC`, for which the growth inhibition was 36.1 ± 16%.

For the compound `Nc1ncc(-c2cccc(S(N)(=O)=O)c2)c2scc(-c3ccc(F)c(Cl)c3)c12`, the growth inhibition is -7.14 ± 12%.

In the case of `OCc1ccc(-c2nc(-c3ccc4c(c3)OCO4)c(-c3ccccn3)[nH]2)cc1`, the growth inhibition came to 7.68 ± 2.9%.

Turning to `Fc1ccc(-c2ncn(CCCN3CCOCC3)c2-c2ccncc2)cc1`, the growth inhibition is 1.14 ± 3.2%.

As to `CCn1cc(-c2ccnc3[nH]ccc23)c(-c2cccc(NC(=O)Nc3ccc(OCc4ccccc4)cc3)c2)n1`, the growth inhibition was -0.807 ± 2.3%.

As for `NS(=O)(=O)c1ccc(-c2cc3ccncc3cc2OCc2ccccc2)cc1`, the growth inhibition is -3.99 ± 6.9%.

Consider `CO[C@H]1C[C@@H]2CC[C@@H](C)[C@@](O)(O2)C(=O)C(=O)N2CCCC[C@H]2C(=O)O[C@H]([C@H](C)C[C@@H]2CC[C@@H](OP(C)(C)=O)[C@H](OC)C2)CC(=O)[C@H](C)/C=C(\C)[C@@H](O)[C@@H](OC)C(=O)[C@H](C)C[C@H](C)/C=C/C=C/C=C/1C` [Deforolimus (Ridaforolimus)], for which the growth inhibition was found to be 39.2 ± 14%.

`Cc1nc(Nc2ncc(C(=O)Nc3c(C)cccc3Cl)s2)cc(N2CCN(CCO)CC2)n1`: the growth inhibition came out at 32 ± 20%.

`Fc1cccc(COc2ccc(Nc3ncnc4sc(-c5ccco5)cc34)cc2Cl)c1`: the growth inhibition worked out at 6.89 ± 3.7%.

Regarding `O=c1sn(-c2cccc3ccccc23)c(=O)n1Cc1ccccc1` [Tideglusib], the growth inhibition was determined as 89.5 ± 12%.

Turning to `O=C1Nc2ccc(-c3cccnc3)cc2C1=Cc1cc(Br)c(O)c(Br)c1`, the growth inhibition was 22.1 ± 2.9%.

For `O=c1cc(-c2cccc3c2Sc2ccccc2S3)oc(N2CCOCC2)c1`, the growth inhibition is 86.2 ± 1.3%.

Turning to `O=C1NC(=O)C(c2cccc(Cl)c2)=C1Nc1ccc(Cl)c(C(=O)O)c1`, the growth inhibition stood at 9.83 ± 0.41%.

In the case of `NS(=O)(=O)c1ccc(Nc2cc(-c3ccc(O)c(F)c3)n[nH]2)cc1`, the growth inhibition came out at 10.1 ± 4.6%.

Take `Cc1ccc([N+](=O)[O-])cc1S(=O)(=O)N(C)/N=C/c1cnc2ccc(Br)cn12`: the growth inhibition came out at 2.5 ± 4.3%.

Turning to `CCn1c(-c2nonc2N)nc2cncc(C(=O)NCCNC)c21`, the growth inhibition was -6.44 ± 0.39%.

On to `Nc1nccc(-c2c(-c3ccc(F)cc3)ncn2C2CCNCC2)n1`, for which the growth inhibition came out at 2.49 ± 6.8%.

As to `Cc1cc(-c2ccccn2)cc(C)c1/C=C/c1cncc(-c2nn[nH]n2)c1`, the growth inhibition was -7.47 ± 9.6%.

Consider `COC(=O)Nc1nc2cc(Oc3ccc(NC(=O)Nc4cccc(C(=O)O)c4)cc3)ccc2[nH]1`, for which the growth inhibition was 7.27 ± 7.2%.

For the compound `Cn1c(-c2nonc2N)nc2cnccc21`, the growth inhibition was -5.76 ± 4.5%.

Turning to `NS(=O)(=O)c1ccc(N/C=C2\C(=O)Nc3ccc4ncsc4c32)cc1`, the growth inhibition is -2.62 ± 4.2%.

For `Fc1ccc(-c2c(-c3ccncc3)nc3n2CCS3)cc1`, the growth inhibition was -6.65 ± 12%.

In the case of `CN(C)C(=O)O[C@H]1CN[C@H](C#Cc2cc3ncnc(Nc4ccc(OCc5cccc(F)c5)c(Cl)c4)c3s2)C1`, the growth inhibition was -7.88 ± 10%.

With `CCn1c(-c2nonc2N)nc2cncc(C(=O)N3CC[C@H](N)C3)c21`, the growth inhibition is 7.57 ± 2.1%.

Consider `CCc1cc2c(cc1N1CCC(N3CCOCC3)CC1)C(C)(C)c1[nH]c3cc(C#N)ccc3c1C2=O`, for which the growth inhibition was -2.85 ± 9.2%.

Consider `O=C(Cc1ccc(-c2ccc(OCCN3CCOCC3)cc2)cn1)NCc1ccccc1`, for which the growth inhibition amounted to 33.6 ± 8.5%.

With `Cc1nc(N)sc1-c1ccnc(Nc2ccc(N3CCOCC3)cc2)n1`, the growth inhibition was -5.25 ± 7.3%.

`C[C@@H](Oc1cc(-n2cnc3ccc(OC4CCN(C)CC4)cc32)sc1C(N)=O)c1ccccc1Cl`: the growth inhibition amounted to 0.604 ± 2.5%.

With `CN1CCN(C(=O)c2ccc(NC(=O)Nc3ccc(N(C)c4ccnc(Nc5ccc(CS(C)(=O)=O)cc5)n4)cc3)cc2)CC1`, the growth inhibition is -5.87 ± 3.3%.

On to `CC[C@H](Nc1ncnc2[nH]cnc12)c1nc2cccc(F)c2c(=O)n1-c1ccccc1`, for which the growth inhibition is 21.7 ± 23%.

`CN1CCC(n2cnc(-c3ccc(F)cc3)c2-c2ccnc(Nc3ccccc3)n2)CC1`: the growth inhibition is -8.92 ± 3.6%.

For `CN(C)C/C=C/C(=O)Nc1cc2c(Nc3ccc(F)c(Cl)c3)ncnc2cc1O[C@H]1CCOC1` [Afatinib (BIBW2992)], the growth inhibition was 45.41 ± 0.44%.

The values are drawn from the supplement of paper PMC5641865, “A screen for kinase inhibitors identifies antimicrobial imidazopyridine aminofurazans as specific inhibitors of the Listeria monocytogenes PASTA kinase PrkA” (The Journal of Biological Chemistry, 2017).
